SMILES strings stand for the structures. Inconclusive results are not listed. Calls of active or inactive are those of the source. Rule for the calls, unless noted: active = hit-call score of the fitted dose curve at least 0.9, where 1 is the maximum; inconclusive = response in the unintended direction; inactive = score below 0.9.

Here are results for 5 compounds from PubChem BioAssay (EPA / NIEHS).

The nature of assay [1]: ATG_M_61_CIS: Attagene CIS-FACTORIAL HepG2 Assay for M61 Transcription Factor (Internal Marker) (AID 2282937; active = hit-call score of the fitted dose curve at least 0.9, where 1 is the maximum; inactive = score below 0.9). The conditions noted are these: HepG2 Attagene CIS-FACTORIAL M61 internal marker reporter; actives raise or lower the signal. The method, boiled down:
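Fluorescence from labelled cDNA fragments, separated by capillary electrophoresis, quantifies reporter induction. HepG2 cells bearing transiently transfected cis-promoter MRTUs were incubated with test chemical for 24 h; DMSO defined baseline for gain/loss fitting.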

Assay [2] can be described thus: ATG_EGR_CIS: Attagene CIS-FACTORIAL HepG2 Assay for human Early Growth Response 1 (EGR1) (AID 2282938; active = hit-call score of the fitted dose curve at least 0.9, where 1 is the maximum; inactive = score below 0.9). Particulars: HepG2 Attagene CIS-FACTORIAL EGR reporter mRNA; actives raise or lower the signal. An outline of the steps: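 Cell-based multiplex transcription assay: HepG2 carrying transfected cis-element reporter units, 24 h chemical treatment. Fluorescence from capillary electrophoresis of RT-PCR products gives mRNA levels; fitting is bidirectional relative to DMSO.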

Assay [3] is described as follows: ATG_GRE_CIS: Attagene CIS-FACTORIAL HepG2 Assay for human Glucocorticoid Response Elements (GRE) (AID 2282947; active = hit-call score of the fitted dose curve at least 0.9, where 1 is the maximum; inactive = score below 0.9). Particulars: HepG2 GRE cis-reporter, Attagene multiplex mRNA; actives raise or lower the signal. An outline of the steps: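 Assay uses human hepatoma HepG2 cells transfected with cis-promoter reporter units, exposed 24 h. mRNA from reporters detected by RT-PCR plus capillary electrophoresis; DMSO serves as negative control and baseline.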

The nature of assay [4]: ATG_M_06_CIS: Attagene CIS-FACTORIAL HepG2 Assay for M06 Transcription Factor (Internal Marker) (AID 2282950; active = hit-call score of the fitted dose curve at least 0.9, where 1 is the maximum; inactive = score below 0.9). The conditions noted are these: HepG2 Attagene CIS-FACTORIAL M06 internal marker reporter; actives raise or lower the signal. The method, boiled down: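 One of many multiplexed endpoints: HepG2 reporter mRNA after 24 h dosing, detected by RT-PCR and capillary electrophoresis fluorescence; gain or loss of signal analysed against DMSO.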

Assay [5] in a line: ATG_RORE_CIS: Attagene CIS-FACTORIAL HepG2 Assay for human RAR-related Orphan Receptor Element (RORE) (AID 2282959; active = hit-call score of the fitted dose curve at least 0.9, where 1 is the maximum; inactive = score below 0.9). Particulars: HepG2 Attagene cis-factorial RORE reporter, mRNA; actives raise or lower the signal. An outline of the steps: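 Fluorescence intensity of reporter-specific cDNA fragments, separated by capillary electrophoresis, gives the signal. Source: HepG2 liver cells transiently transfected with cis-element reporters and exposed 24 h; DMSO-normalized bidirectional fit.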

Assay [6] has as its target Hepatocyte nuclear factor 4-alpha (Homo sapiens) (UniProt P41235). Put plainly: ATG_HNF4a_TRANS: Attagene TRANS-FACTORIAL HepG2 Assay for human Hepatocyte Nuclear Factor 4 alpha (HNF4a) (AID 2282982). Particulars: HepG2 HNF4a transactivation reporter, mRNA readout. An outline of the steps:
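Transfected HepG2 reporter cells are dosed for 24 h; reporter RNA is reverse-transcribed, amplified, fluorescently labelled and HpaI-digested before CE sizing. Positive-direction fit against DMSO.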

Assay [7] is described as follows: ATG_M_06_TRANS: Attagene TRANS-FACTORIAL HepG2 Assay for M06 Transcription Factor (Internal Marker) (AID 2282983). The conditions noted are these: HepG2 Attagene TRANS M06 internal marker reporter. The method, boiled down:
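HepG2 cells transiently transfected with multiplexed GAL4-UAS reporter transcription units; after 24 h compound exposure, reporter mRNA measured by RT-PCR, FAM-labelled primer extension, HpaI digestion and capillary electrophoresis. Gain-of-signal fitted versus DMSO baseline; background control readout.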

Assay [8] in a line: ATG_NFI_CIS: Attagene CIS-FACTORIAL HepG2 Assay for human Nuclear Factor I (NFI) (AID 2282989; active = hit-call score of the fitted dose curve at least 0.9, where 1 is the maximum; inactive = score below 0.9). Particulars: HepG2 cis-regulatory reporter, NFI response element transcription; actives raise or lower the signal. The method, boiled down:
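Reporter transcription driven by endogenous transcription factors in HepG2 cells; 24 h treatment. Quantitation by labelled RT-PCR fragments on capillary electrophoresis, gain- or loss-of-signal relative to DMSO.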

Assay [9] addresses Nuclear receptor subfamily 1 group I member 2 (Homo sapiens) (UniProt O75469). Put plainly: ATG_PXR_TRANS: Attagene TRANS-FACTORIAL HepG2 Assay for human Pregnane X Receptor (PXR) (AID 2283008). An outline of the steps:
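Measures mRNA induction of a GAL4-UAS-driven reporter in human HepG2 cells transiently expressing PXR fused to Gal4, following 24 h treatment. DMSO served as negative control and baseline.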

Assay [10] has as its target human Retinoid X Receptor beta (RXRb), RXRB (gene 6257) (UniProt P28702). Put plainly: ATG_RXRb_TRANS: Attagene TRANS-FACTORIAL HepG2 Assay for human Retinoid X Receptor beta (RXRb) (AID 2283013). The method, boiled down:
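HepG2 cells transiently transfected with multiplexed reporter units driven by GAL4-UAS and exogenous chimeric NR-Gal4 proteins; treated 24 h. Reporter mRNA measured by RT-PCR, 6-FAM labelling and capillary electrophoresis; gain-of-signal fitted versus DMSO baseline.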

Assay [11] has as its target Cellular tumor antigen p53 (Homo sapiens) (UniProt P04637). Put plainly: TOX21_p53_BLA_p3_ratio: Tox21 HCT-116 p53 Agonism Beta-lactamase Assay, Ratio, Phase 3 (AID 2283596). The method, boiled down: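 HCT116 p53-bla cells (4000/well) given compound in DMSO (217-fold dilution) after 5 h, incubated 16 h at 37C. CCF4-AM substrate 2 h at room temperature; 460/530 nm emission ratio, gain fitted against DMSO.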

Assay [12] is described as follows: TOX21_p53_BLA_p5_viability: Viability Assessment in the Tox21 HCT-116 p53 Agonism Beta-lactamase Assay, Phase 5 (AID 2283600). An outline of the steps:
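Cells were plated at 4000/well, rested 5 h at 37C, then given compounds in DMSO (217-fold dilution) for 16 h at 37C, 5% CO2. Following the CCF4-AM beta-lactamase read, CellTiter-Glo was added and luminescence was read after 30 min at room temperature.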

The target of assay [13] is Cellular tumor antigen p53 (Homo sapiens) (UniProt P04637). Put plainly: TOX21_p53_BLA_p4_ratio: Tox21 HCT-116 p53 Agonism Beta-lactamase Assay, Ratio, Phase 4 (AID 2283601). An outline of the steps:
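Signal is the blue/green (460nm/530nm) ratio of cleaved versus uncleaved CCF4-AM substrate, read after 2 h substrate loading. Cells were HCT116 carrying the p53-responsive beta-lactamase reporter, dosed 16 h at 37C, 5% CO2; CellTiter-Glo measured in parallel.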

Assay [14] is described as follows: ATG_PPRE_CIS: Attagene CIS-FACTORIAL HepG2 Assay for human Peroxisome Proliferator-activated Response Element (PPRE) (AID 2282958; active = hit-call score of the fitted dose curve at least 0.9, where 1 is the maximum; inactive = score below 0.9). The conditions noted are these: HepG2 PPRE cis-element reporter, Attagene transcription factor profiling; actives raise or lower the signal. The method, boiled down:
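Multiplexed reporter transcription units under cis-regulatory promoters were transfected into HepG2 cells to capture endogenous factor activity. A 24 h incubation preceded RNA isolation and fluorescent RT-PCR fragment analysis.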

Assay [15] addresses Nuclear respiratory factor 1 (Homo sapiens) (UniProt Q16656). The experiment in a line: ATG_NRF1_CIS: Attagene CIS-FACTORIAL HepG2 Assay for human Nuclear Respiratory Factor 1 (NRF1) Orphan Gene (AID 2282987; active = hit-call score of the fitted dose curve at least 0.9, where 1 is the maximum; inactive = score below 0.9). The conditions noted are these: HepG2 NRF1 cis-element reporter, Attagene multiplex; actives raise or lower the signal. An outline of the steps: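 Transcriptional reporter readout, one component of a 52-endpoint multiplexed HepG2 panel. Exposure 24 h; mRNA detected via RT-PCR and fluorescent capillary electrophoresis; fitting in both directions against DMSO.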

The target of assay [16] is Cellular tumor antigen p53 (Homo sapiens) (UniProt P04637). The experiment in a line: TOX21_p53_BLA_p2_ratio: Tox21 HCT-116 p53 Agonism Beta-lactamase Assay, Ratio, Phase 2 (AID 2283592). The method, boiled down: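 HCT116 cells carrying a p53-responsive beta-lactamase reporter were plated, incubated 5 h at 37C, then dosed with compounds in DMSO (217-fold dilution) for 16 h. CCF4-AM substrate was added for 2 h at room temperature; the 460/530 nm emission ratio gave gain-of-signal activity relative to DMSO.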

Assay [17] has the same target. The experiment in a line: TOX21_p53_BLA_p5_ratio: Tox21 HCT-116 p53 Agonism Beta-lactamase Assay, Ratio, Phase 5 (AID 2283599). The method, boiled down:
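Beta-lactamase reporter ratio (blue 460 nm over green 530 nm, 405 nm excitation) after 2 h CCF4-AM loading, in HCT-116 cells exposed 16 h at 37 C to compounds pinned at 217-fold dilution. Increases relative to DMSO baseline scored.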

Assay [18] is described as follows: ATG_TGFb_CIS: Attagene CIS-FACTORIAL HepG2 Assay for human Transforming Growth Factor (TGF) (AID 2282967; active = hit-call score of the fitted dose curve at least 0.9, where 1 is the maximum; inactive = score below 0.9). Particulars: HepG2 Attagene CIS TGFb reporter, mRNA transcription; actives raise or lower the signal. An outline of the steps:
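After a 24-hour incubation with compound, transfected HepG2 cells were lysed for RNA; reporter cDNA was amplified, fluorescently end-labeled and separated by CE. DMSO served as baseline for bidirectional fits.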

For assay [19], the target named is Retinoic acid receptor RXR-alpha (Homo sapiens) (UniProt P19793). The experiment in a line: ATG_RXRa_TRANS: Attagene TRANS-FACTORIAL HepG2 Assay for human Retinoid X Receptor alpha (RXRa) (AID 2283012). An outline of the steps:
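HepG2 cells transiently transfected with multiplexed GAL4-UAS reporter units and chimeric NR-GAL4 fusions, dosed 24 h. Reporter mRNA measured by RT-PCR, FAM labelling, HpaI digestion and capillary electrophoresis; gain-of-signal fitted relative to DMSO baseline.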

Sequence of Retinoic acid receptor RXR-alpha (Homo sapiens) (P19793 whole entry, looked up, the tested form may be a part): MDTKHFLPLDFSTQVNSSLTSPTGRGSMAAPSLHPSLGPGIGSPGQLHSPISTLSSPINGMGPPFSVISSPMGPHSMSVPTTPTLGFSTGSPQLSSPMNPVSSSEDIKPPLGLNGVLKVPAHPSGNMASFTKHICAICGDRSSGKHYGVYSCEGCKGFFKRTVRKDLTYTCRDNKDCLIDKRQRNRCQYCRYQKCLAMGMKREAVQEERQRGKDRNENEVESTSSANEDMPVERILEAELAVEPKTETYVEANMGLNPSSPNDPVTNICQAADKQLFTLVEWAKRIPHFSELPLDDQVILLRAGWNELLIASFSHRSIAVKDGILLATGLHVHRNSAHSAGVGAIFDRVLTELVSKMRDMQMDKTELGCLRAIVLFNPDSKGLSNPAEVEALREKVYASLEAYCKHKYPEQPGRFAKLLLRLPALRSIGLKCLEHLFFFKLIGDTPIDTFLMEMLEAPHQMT
Sequence of Hepatocyte nuclear factor 4-alpha (Homo sapiens) (P41235 whole entry, looked up): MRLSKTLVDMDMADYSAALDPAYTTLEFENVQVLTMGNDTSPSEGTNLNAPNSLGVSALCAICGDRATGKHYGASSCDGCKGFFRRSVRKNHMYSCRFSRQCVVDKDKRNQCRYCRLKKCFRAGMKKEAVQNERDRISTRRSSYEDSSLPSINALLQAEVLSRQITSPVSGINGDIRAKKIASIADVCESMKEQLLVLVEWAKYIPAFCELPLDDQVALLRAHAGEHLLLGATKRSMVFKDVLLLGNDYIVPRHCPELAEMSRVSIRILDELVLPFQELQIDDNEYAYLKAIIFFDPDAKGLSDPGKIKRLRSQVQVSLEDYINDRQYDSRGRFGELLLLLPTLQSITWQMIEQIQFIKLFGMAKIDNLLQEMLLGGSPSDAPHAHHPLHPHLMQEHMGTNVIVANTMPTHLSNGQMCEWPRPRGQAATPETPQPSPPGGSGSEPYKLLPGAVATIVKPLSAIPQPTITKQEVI
Sequence of Cellular tumor antigen p53 (Homo sapiens) (P04637 whole entry, looked up): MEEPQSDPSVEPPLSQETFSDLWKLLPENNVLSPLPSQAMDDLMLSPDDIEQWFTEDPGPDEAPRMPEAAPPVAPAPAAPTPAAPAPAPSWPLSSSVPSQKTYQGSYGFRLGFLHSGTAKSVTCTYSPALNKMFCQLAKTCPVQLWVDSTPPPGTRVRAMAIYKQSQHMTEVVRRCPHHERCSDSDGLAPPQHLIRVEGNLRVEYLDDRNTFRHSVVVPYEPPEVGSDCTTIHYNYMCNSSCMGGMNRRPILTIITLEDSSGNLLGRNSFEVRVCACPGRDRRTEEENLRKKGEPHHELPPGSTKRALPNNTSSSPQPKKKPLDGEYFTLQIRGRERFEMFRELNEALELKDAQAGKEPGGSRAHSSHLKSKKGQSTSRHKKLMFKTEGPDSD
Sequence of human Retinoid X Receptor beta (RXRb), RXRB (gene 6257) (P28702 whole entry, looked up, the tested form may be a part): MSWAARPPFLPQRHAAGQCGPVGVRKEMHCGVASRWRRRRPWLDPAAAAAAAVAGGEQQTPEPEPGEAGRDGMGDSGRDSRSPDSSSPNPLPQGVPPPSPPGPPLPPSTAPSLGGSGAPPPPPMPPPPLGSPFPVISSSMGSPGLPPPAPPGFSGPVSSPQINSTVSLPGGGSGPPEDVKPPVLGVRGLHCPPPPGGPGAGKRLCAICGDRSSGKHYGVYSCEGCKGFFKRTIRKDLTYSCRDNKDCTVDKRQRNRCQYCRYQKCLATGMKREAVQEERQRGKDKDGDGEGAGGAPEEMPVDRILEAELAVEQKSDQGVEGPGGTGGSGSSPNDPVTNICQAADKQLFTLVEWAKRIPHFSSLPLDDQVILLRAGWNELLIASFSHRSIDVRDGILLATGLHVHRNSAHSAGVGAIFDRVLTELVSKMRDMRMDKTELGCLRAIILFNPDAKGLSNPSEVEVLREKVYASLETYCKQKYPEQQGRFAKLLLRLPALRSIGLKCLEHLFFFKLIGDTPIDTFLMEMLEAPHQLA
Sequence of Nuclear receptor subfamily 1 group I member 2 (Homo sapiens) (O75469 whole entry, looked up, the tested form may be a part): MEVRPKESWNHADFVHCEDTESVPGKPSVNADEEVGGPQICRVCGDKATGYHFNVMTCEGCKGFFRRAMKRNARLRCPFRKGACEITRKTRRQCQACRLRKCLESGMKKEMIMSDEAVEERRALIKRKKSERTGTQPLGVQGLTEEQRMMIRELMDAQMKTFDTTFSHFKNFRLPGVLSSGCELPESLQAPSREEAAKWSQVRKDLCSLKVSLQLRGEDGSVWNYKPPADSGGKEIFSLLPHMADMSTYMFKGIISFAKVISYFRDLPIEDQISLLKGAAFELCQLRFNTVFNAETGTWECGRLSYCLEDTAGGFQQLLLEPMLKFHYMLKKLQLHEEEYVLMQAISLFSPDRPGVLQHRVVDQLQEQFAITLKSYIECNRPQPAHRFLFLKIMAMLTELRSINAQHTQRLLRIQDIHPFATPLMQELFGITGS
Sequence of Nuclear respiratory factor 1 (Homo sapiens) (Q16656 whole entry, looked up): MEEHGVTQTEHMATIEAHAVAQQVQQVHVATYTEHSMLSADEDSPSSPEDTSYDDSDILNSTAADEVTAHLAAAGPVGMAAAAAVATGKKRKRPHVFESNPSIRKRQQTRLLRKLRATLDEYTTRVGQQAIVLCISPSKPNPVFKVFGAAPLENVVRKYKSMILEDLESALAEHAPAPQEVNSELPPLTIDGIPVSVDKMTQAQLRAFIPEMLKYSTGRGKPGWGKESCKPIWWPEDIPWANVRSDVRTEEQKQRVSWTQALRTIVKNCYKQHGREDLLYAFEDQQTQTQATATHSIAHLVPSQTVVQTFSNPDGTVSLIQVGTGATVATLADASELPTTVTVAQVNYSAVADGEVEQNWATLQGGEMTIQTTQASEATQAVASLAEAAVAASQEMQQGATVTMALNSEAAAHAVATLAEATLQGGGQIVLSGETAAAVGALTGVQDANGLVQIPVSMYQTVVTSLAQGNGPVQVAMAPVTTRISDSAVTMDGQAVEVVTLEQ

`S=c1[nH]c2ccccc2[nH]1`: the compound was classed as inactive in assay [1], in [2], in [3], in assay [4], in assay [5] and in assay [6]. In addition, the compound was classed as inactive in assay [7], in assay [8], in assay [9], in assay [10], in [11] and in [12]. For the same compound, the outcome in [13] was inactive.
For the compound `CCOC(=O)NC(=S)Nc1ccccc1NC(=S)NC(=O)OCC`, the outcome in [2], in assay [3], in assay [4], in [14], in assay [6] and in [7] was inactive. Besides, the call in assay [15] and in [12] was inactive. The AC50 in assay [9] is 0.77 µM (active); in assay [16], 59.6 µM (active); in assay [11], 85.4 µM (active); in assay [17], 77.3 µM (active); in [13], 64 µM (active).
In the case of `O=S(=O)(O)O`, the result in assay [2], in assay [4], in assay [18], in [7], in [8] and in assay [9] was inactive. Besides, the compound was classed as inactive in assay [19] and in [10].
Consider `CN(C)N`, for which the result in assay [2], in [3], in [4], in assay [14], in assay [5] and in assay [18] was inactive. Also, the result in assay [6], in assay [7], in [19], in assay [17] and in assay [13] was inactive.
Turning to `O=C(CCN1CC1)OCC(CO)(COC(=O)CCN1CC1)COC(=O)CCN1CC1`, the compound was classed as inactive in assay [1], in [2], in [3], in assay [4], in assay [5] and in [18]. The outcome in [6], in [7], in [15], in assay [8], in [19] and in assay [10] was inactive. Also, the outcome in [16], in assay [17], in assay [12] and in assay [13] was inactive.

For orientation: AC50 means the midpoint of the concentration-response curve, whichever way the signal moves.
